Test results from PubChem BioAssay (NCATS).
Records with an inconclusive call do not appear. The source made the active and inactive calls. Calls follow the shape of the dose curve; as a rule, active = well fitted curve in the direction sought with a large enough effect; inconclusive = small, poorly fitted or top-dose-only effect, or another doubt; inactive = no such curve, though single readings can be large; an effect the other way counts as inactive or inconclusive.

Assays:
[1] = molecular target: Rap guanine nucleotide exchange factor 3 (Homo sapiens) (UniProt O95398); test: Confirmatory qHTS for agonist of cAMP-regulated guanine nucleotide exchange factor 3 (EPAC1) (AID 1645881);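 also: EPAC1 catalysed release of BODIPY-GDP from Rap1B seen as fluorescence loss; 100% = effect of cAMP agonist control; nearly all actives have a fitted effect of over 75% in size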
[2] = molecular target: Rap guanine nucleotide exchange factor 4 (Homo sapiens) (UniProt Q8WZA2); test: Confirmatory qHTS for agonist of cAMP-regulated guanine nucleotide exchange factor 4 (EPAC2) (AID 1645884);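 also: nucleotide exchange releases bodipy-GDP from Rap1 and this lowers its fluorescence; nearly all actives have a fitted effect of over 65% in size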; also: potency is read from the fitted curve at half-maximal effect; as to activation: % is scaled to controls: 0 for no effect and ±100 for the full control effect
[3] = molecular target: Rap guanine nucleotide exchange factor 4 (Homo sapiens) (UniProt Q8WZA2); test: Confirmatory qHTS for antagonist of cAMP-regulated guanine nucleotide exchange factor 4 (EPAC2) (AID 1645885); also: nearly all actives have a fitted effect of over 25% in size; also: potency is read from the fitted curve at half-maximal effect; as to activity change, negative = inhibition: % is scaled to controls: 0 for no effect and ±100 for the full control effect
[4] = molecular target: Rap guanine nucleotide exchange factor 3 (Homo sapiens) (UniProt O95398); test: Counterscreen qHTS for antagonist of cAMP-regulated guanine nucleotide exchange factor 3 (EPAC1) (AID 1645888);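 also: fluorescence loss as bound BODIPY-GDP is released from Rap1B; % of control where 0% means no effect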
Summary of the method: (§1)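 Rap1B–BODIPY-GDP (250 nM) with 50 uM GDP; compounds pin-transferred to 9.74 nM–152 uM final (activator) or from 7.32 nM upwards (inhibitor). Fluorescence Ex/Em 480/540 nm read at 5 and 30 min, then after adding cAMP or buffer, at room temperature.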

[5] = molecular target: Rap guanine nucleotide exchange factor 3 (Homo sapiens) (UniProt O95398); test: Counterscreen qHTS for agonist of cAMP-regulated guanine nucleotide exchange factor 3 (EPAC1) (AID 1645889); also: % of control where 0% means no effect; nearly all actives have a fitted effect of over 40% in size
Summary of the method: as §1

Sequence of Rap guanine nucleotide exchange factor 4 (Homo sapiens) (Q8WZA2 whole entry, looked up): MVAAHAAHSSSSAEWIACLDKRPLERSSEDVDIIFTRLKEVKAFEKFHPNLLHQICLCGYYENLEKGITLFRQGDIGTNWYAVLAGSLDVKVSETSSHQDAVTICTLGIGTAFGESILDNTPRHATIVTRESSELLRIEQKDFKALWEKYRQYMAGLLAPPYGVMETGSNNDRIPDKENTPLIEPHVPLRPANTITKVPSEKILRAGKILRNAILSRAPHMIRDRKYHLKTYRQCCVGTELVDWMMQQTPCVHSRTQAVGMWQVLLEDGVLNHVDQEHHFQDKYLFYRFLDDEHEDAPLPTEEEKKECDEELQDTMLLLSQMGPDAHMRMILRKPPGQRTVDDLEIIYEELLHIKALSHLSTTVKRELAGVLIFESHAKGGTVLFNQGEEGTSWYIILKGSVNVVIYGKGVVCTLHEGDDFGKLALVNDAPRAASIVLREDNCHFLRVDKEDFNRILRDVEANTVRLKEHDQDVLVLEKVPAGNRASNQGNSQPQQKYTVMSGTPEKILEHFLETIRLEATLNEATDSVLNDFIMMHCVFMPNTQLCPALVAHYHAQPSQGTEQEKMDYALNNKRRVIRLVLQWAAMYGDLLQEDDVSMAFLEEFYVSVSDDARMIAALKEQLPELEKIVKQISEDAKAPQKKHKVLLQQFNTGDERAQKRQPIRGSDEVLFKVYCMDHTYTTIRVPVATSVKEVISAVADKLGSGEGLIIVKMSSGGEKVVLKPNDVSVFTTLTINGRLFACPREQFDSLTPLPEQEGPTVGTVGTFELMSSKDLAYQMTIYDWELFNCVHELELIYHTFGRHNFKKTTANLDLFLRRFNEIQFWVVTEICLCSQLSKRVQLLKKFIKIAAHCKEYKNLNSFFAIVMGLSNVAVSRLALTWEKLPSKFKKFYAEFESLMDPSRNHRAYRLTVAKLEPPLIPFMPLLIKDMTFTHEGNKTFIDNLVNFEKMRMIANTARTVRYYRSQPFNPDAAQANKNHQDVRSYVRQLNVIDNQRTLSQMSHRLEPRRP
Sequence of Rap guanine nucleotide exchange factor 3 (Homo sapiens) (O95398 whole entry, looked up): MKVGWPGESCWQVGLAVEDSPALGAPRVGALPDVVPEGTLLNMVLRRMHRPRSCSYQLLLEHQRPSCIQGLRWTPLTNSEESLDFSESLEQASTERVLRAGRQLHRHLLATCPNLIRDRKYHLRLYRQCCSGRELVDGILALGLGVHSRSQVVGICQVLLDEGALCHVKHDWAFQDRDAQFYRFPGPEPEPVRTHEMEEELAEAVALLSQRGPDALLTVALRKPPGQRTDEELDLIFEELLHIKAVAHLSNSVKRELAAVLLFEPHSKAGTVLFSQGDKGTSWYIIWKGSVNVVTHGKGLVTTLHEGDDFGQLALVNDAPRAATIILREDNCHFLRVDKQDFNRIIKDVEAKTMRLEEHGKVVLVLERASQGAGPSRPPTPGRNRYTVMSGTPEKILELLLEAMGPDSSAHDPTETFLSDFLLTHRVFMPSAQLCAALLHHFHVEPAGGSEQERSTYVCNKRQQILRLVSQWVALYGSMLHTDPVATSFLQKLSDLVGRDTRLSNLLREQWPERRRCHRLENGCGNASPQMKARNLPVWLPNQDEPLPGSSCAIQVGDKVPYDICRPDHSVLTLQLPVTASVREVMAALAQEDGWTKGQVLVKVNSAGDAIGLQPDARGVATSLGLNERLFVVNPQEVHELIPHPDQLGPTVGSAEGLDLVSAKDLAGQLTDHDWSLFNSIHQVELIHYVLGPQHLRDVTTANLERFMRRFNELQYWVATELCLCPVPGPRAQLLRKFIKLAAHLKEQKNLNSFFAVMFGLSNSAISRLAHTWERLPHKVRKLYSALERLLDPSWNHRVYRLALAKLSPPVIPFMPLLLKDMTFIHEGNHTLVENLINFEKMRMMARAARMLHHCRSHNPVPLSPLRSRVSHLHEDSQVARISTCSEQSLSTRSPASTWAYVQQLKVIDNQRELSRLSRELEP

O=C(NN1C(=O)/C(=C/C=C/c2ccco2)SC1=S)c1ccncc1
inactive: Potency [1] | Potency [2] | Potency [3] | Potency [4] | Potency [5]

COc1ccc(C(C)(NC(C)=O)c2nc(-c3cc(F)cc(F)c3)cs2)cc1 (stereo not given)
inactive: Potency [1] | activation [2] 0% [at 17.1 µM, percent relative to cAMP agonist control] | Potency [3] | activity change, negative = inhibition [4] -9.04% [at 30.8 µM] | activation [5] 15% [at 30.8 µM]

CCOc1cc(-c2c(C#N)c(N)nc3c2CCCC3C)ccc1O (stereo not given)
inactive: Potency [1] | Potency [3] | Potency [4] | Potency [5]
active: Potency [2] 398 nM

COc1ccc(-c2csc(C(C)(O)c3ccccc3)n2)cc1 (stereo not given)
inactive: Potency [1] | activation [2] 5.7% [at 17.1 µM, percent relative to cAMP agonist control] | Potency [3] | activity change, negative = inhibition [4] 8.72% [at 30.8 µM] | activation [5] 23.4% [at 30.8 µM]

Cc1ccc(N(Cc2cccs2)C(=O)c2ccco2)cc1
inactive: Potency [1] | Potency [2] | Potency [3] | Potency [4] | Potency [5]

O=Nc1c(O)c2ccccc2c2ccccc12
inactive: Potency [1] | activation [2] 0.886% [at 17.1 µM, percent relative to cAMP agonist control] | Potency [3] | activity change, negative = inhibition [4] -4.76% [at 30.8 µM] | activation [5] 24.1% [at 30.8 µM]

CC1=C(C(=O)OC2CCCCCC2)C(c2c(Cl)cccc2Cl)CC(=O)N1 (stereo not given)
inactive: Potency [1] | Potency [2] | Potency [3] | Potency [4] | Potency [5]

CC(C)CCNc1c(-c2cccs2)nc2ccccn12
inactive: Potency [1] | Potency [2] | Potency [3] | Potency [4] | Potency [5]

O=C(N/N=C/c1ccccc1O)/C(=C/c1ccccc1)CCO
inactive: Potency [1] | Potency [2] | Potency [3] | Potency [4] | Potency [5]

C[C@@H]1CC=C[C@H]2[C@H]1C(=O)N(Cc1ccccc1)[C@H]2c1ccc(C(F)(F)F)cc1
inactive: Potency [1] | activation [2] -4.74% [at 17.1 µM, percent relative to cAMP agonist control] | Potency [3] | activity change, negative = inhibition [4] -9.3% [at 30.8 µM] | activation [5] 7.88% [at 30.8 µM]

CC(C)c1ccc(S(=O)(=O)Nc2ccc3c(c2)OCO3)cc1
inactive: Potency [1] | Potency [2] | Potency [3] | Potency [4] | Potency [5]

CCc1ccc(-n2c(CCC(=O)O)ccc2-c2cccs2)cc1
inactive: Potency [1] | Potency [2] | Potency [3] | Potency [4] | Potency [5]

COC(=O)c1ccccc1NC(=O)Cn1nc(C(F)(F)F)c2c1CCCC2
inactive: Potency [1] | Potency [2] | outcome [3] inactive [at 12.7 µM] | Potency [4] | Potency [5]

Cc1ccc(C)c(Nc2cc(C)nc(-c3ccccc3O)n2)c1
inactive: Potency [1] | activation [2] 10% [at 17.1 µM, percent relative to cAMP agonist control] | Potency [3] | activity change, negative = inhibition [4] -8.51% [at 30.8 µM] | activation [5] 7.83% [at 30.8 µM]

C/C(CC(=O)N1CCCC1)=N\NC(=O)c1cc2ccccc2cc1O
inactive: Potency [1] | Potency [2] | Potency [3] | Potency [4] | Potency [5]

Cc1ccc(-c2nc3ccc(C)cn3c2Cc2ccccc2C(F)(F)F)cc1
inactive: Potency [1] | Potency [2] | Potency [3] | Potency [4] | Potency [5]

O=C(O)c1cc(-c2ccc(/C=C3/SC(=S)N(Cc4ccccc4)C3=O)o2)ccc1Cl
inactive: Potency [1] | activation [2] -8.48% [at 17.1 µM, percent relative to cAMP agonist control] | Potency [3] | activity change, negative = inhibition [4] -11.2% [at 30.8 µM] | activation [5] 7.37% [at 30.8 µM]

O=C(CCC(=O)N1CCSc2ccccc21)NCc1cccc(Br)c1
inactive: Potency [1] | activation [2] 9.98% [at 17.1 µM, percent relative to cAMP agonist control] | Potency [3] | activity change, negative = inhibition [4] 0.997% [at 30.8 µM] | activation [5] 10% [at 30.8 µM]

COc1ccc(OC)c(C(=O)/C=C/c2ccccc2C(F)(F)F)c1
inactive: Potency [1] | Potency [2] | Potency [3] | Potency [4] | Potency [5]

Cc1cc(Cl)ccc1OCCCC(=O)OCC(=O)c1c(N)n(C)c(=O)n(C)c1=O
inactive: Potency [1] | activation [2] 11.9% [at 17.1 µM, percent relative to cAMP agonist control] | Potency [3] | activity change, negative = inhibition [4] -16.7% [at 30.8 µM] | activation [5] 27.4% [at 30.8 µM]

CC1=Nc2ccccc2N=C(NC(=O)/C=C/C(=O)O)C1c1ccccc1 (stereo not given)
inactive: Potency [1] | Potency [2] | Potency [4] | Potency [5]
active: Potency [3] 67.5 nM

Cc1oc2c(cc(NS(=O)(=O)c3ccc(F)cc3)c3ccccc32)c1C(=O)O
active: Potency [3] 75700 nM
inactive: Potency [1] | Potency [2] | Potency [4] | Potency [5]

OC(c1ccc(F)c(F)c1)c1nc(-c2csc3ccccc23)cs1 (stereo not given)
inactive: Potency [1] | activation [2] 3.04% [at 17.1 µM, percent relative to cAMP agonist control] | Potency [3] | activity change, negative = inhibition [4] -0.286% [at 30.8 µM] | activation [5] 2.58% [at 30.8 µM]
